45 sequences from the supplement of paper PMC11417369 can be followed below.

In all, about 25,000 sequences were measured (“ln(normalized median fluorescence intensity)”: median about 6.7, highest 2% from about 10 on). Many of the other results were omitted from the sample, so the highest values are more common in it than they were.

The assay relates to PfHDP1 homeodomain (GST-tagged). As to the kind of experiment: gcPBM binding intensity (ln(normalized median fluorescence intensity)); higher = stronger DNA binding. The method, boiled down: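 DNA-binding domains from P. falciparum, fused to GST and produced in E. coli, were put on an Agilent 4 × 180k double-stranded probe array for 1 h in 1× PBS holding 1% milk, 0.2 mg/ml BSA, 0.5% salmon testes DNA and 0.03% Triton X-100. Probes were primer-extended, 36 bp long and drawn from intergenic genomic regions, with negative controls included. After Alexa488 anti-GST antibody detection and a 488 nm scan, binding intensity was set as the highest Masliner-normalised natural-log median intensity across replicate spots of either probe orientation.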
Turning to “TTACATAATATATGTACACACGCAAATACTTAGAAT [CACACA_site320]”, the “gcPBM binding intensity (ln)” value stood at 6.63.

As to “TTTTTTTTTTTTTGCACACACATATATAAATATATA [CACACA_site3949]”, the “gcPBM binding intensity (ln)” value is 9.41.

Take “TTAATTATAAGAAAAAGTACTCATTACATTATAGAA [XGTACX_site678]”: the “gcPBM binding intensity (ln)” value is 6.12.

On to “ACAAATAAATAAATATGTACTTAATTATATAATTGA [XGTACX_site5626]”, for which the “gcPBM binding intensity (ln)” value is 6.16.

Consider ATTTTTTTCTTAGGAGTGCACTTATATTTATTTTAT, for which the “gcPBM binding intensity (ln)” value turned out to be 10.3.

With “ATTTCTCTATCGTAATGTACATAAAAAAGAAAAACA [XGTACX_site6374]”, the “gcPBM binding intensity (ln)” value was determined as 6.63.

As to “GTAGGCATTAAAAAATGTACAAAATATTATGAATTG [XGTACX_site1615]”, the “gcPBM binding intensity (ln)” value was found to be 6.32.

For the sequence “CATACATACCTATATACACACATATAAAATAATATA [CACACA_site7290]”, the “gcPBM binding intensity (ln)” value worked out at 6.97.

In the case of “AAAAGGAACGGACACACACACATATATATATATATA [CACACA_site5894]”, the “gcPBM binding intensity (ln)” value came to 9.45.

Regarding “TTGTACATCTTTTGCACACGTAATGTTATTATAATA [CACACA_site1258]”, the “gcPBM binding intensity (ln)” value was 10.7.

Consider “TATATAATATATAAATGTACTTTTGTCTTATATGAA [XGTACX_site7211]”, for which the “gcPBM binding intensity (ln)” value was found to be 6.32.

As to “TGTAGAAATGGGTGCACACACATATATAATATATAT [CACACA_site2507]”, the “gcPBM binding intensity (ln)” value came to 10.7.

Regarding “ATATTGACAAATATTACACACATATATATATATATA [CACACA_site4079]”, the “gcPBM binding intensity (ln)” value came out at 9.39.

As for “TATGTTCCTTTTTGTTGTACTGAAAAATTATGTTCA [XGTACX_site3981]”, the “gcPBM binding intensity (ln)” value stood at 6.61.

For “ATTTTATTTTTTAATAGTACTCATTTTTTATGTGAA [XGTACX_site5494]”, the “gcPBM binding intensity (ln)” value was 6.48.

For the sequence “AAATATAATATATGCACACATACATACATATATATA [CACACA_site104]”, the “gcPBM binding intensity (ln)” value was 10.3.

Turning to “TTAATATAACTTTTTGCACACTTAATTTTTTTTTTT [CACACA_site3364]”, the “gcPBM binding intensity (ln)” value stood at 10.2.

As for “TGTCCAATTTATTGTGCACACCTCAAAAGTGGGTAA [CACACA_site3826]”, the “gcPBM binding intensity (ln)” value is 11.1.

As for “ATATATTTTTAATATGCACACAAGAATACATTCACA [CACACA_site914]”, the “gcPBM binding intensity (ln)” value stood at 9.51.

Turning to AATATTCAATATAAAGTGCATTATTGTGGACCTAAT, the “gcPBM binding intensity (ln)” value amounted to 8.94.

For “ATATACATATCATGTAGTACAATTTTTTTACTTTTT [XGTACX_site7988]”, the “gcPBM binding intensity (ln)” value was found to be 6.14.

For “AAGTTGAAATAATGTGCACACATTTTTTTTTTTTTT [CACACA_site3368]”, the “gcPBM binding intensity (ln)” value is 9.16.

Regarding “TTGAACTCTCTTACGCGTACGTGTTATTATGAAAAT [XGTACX_site6265]”, the “gcPBM binding intensity (ln)” value is 6.73.

Regarding “ATATTTTATTTATATACACACACATATATATATTAT [CACACA_site8177]”, the “gcPBM binding intensity (ln)” value stood at 7.22.

As to “TTTTTTTAATAGTGTGCACACAATATACAGAAAAAA [CACACA_site8399]”, the “gcPBM binding intensity (ln)” value amounted to 11.

Consider “CAGTTTACTAATATTGCACACGAATATGAAAAAGAG [CACACA_site8941]”, for which the “gcPBM binding intensity (ln)” value was 9.89.

Regarding “TAATAAATCAAATGCACACACACAAAAAAAAAAAAA [CACACA_site161]”, the “gcPBM binding intensity (ln)” value is 10.

With “AAATAATTTATATATTGTACAAATATTAAATGCGAA [XGTACX_site3390]”, the “gcPBM binding intensity (ln)” value was 7.16.

Regarding “AAAAAATTAACGAGTGCACACATATTTAGATAAAAT [CACACA_site8958]”, the “gcPBM binding intensity (ln)” value was 10.7.

In the case of “ATTGAAAAACCGTTTAGTACATATCATCACGTTTGT [XGTACX_site1295]”, the “gcPBM binding intensity (ln)” value was found to be 6.04.

With “ATTATTCTATATGAAACATGCATACATTTGTATTTT [TGCATGCA_site823]”, the “gcPBM binding intensity (ln)” value came out at 6.53.

With “AAAAGTACAATATATATGTATGTGTATAGAATGGTT [TGCATGCA_negctrl_site76]”, the “gcPBM binding intensity (ln)” value is 7.28.

On to “AATATAAATAATTATACACACTTAATATATATATAC [CACACA_site5533]”, for which the “gcPBM binding intensity (ln)” value is 6.53.

As for “ATATAGATGCATAATACACACATCAGATAATTAACC [CACACA_site6871]”, the “gcPBM binding intensity (ln)” value came to 6.96.

Turning to “AATATATATTTATAAACACACACCAAAATTTGTGCT [CACACA_site3091]”, the “gcPBM binding intensity (ln)” value came out at 6.82.

On to “AATGTCATGATACATACACACACATACACATACACA [CACACA_site8665]”, for which the “gcPBM binding intensity (ln)” value is 6.98.

As to “TAATTATGCAGACACACACACACACCCAACTAAAAA [CACACA_site2569]”, the “gcPBM binding intensity (ln)” value was found to be 7.

“ATATAATATTAGTGCACACACAAAAATGTACTAAAC [CACACA_site632]”: the “gcPBM binding intensity (ln)” value was determined as 10.4.

“AAAATATAATATAATGCACACATAAAAAAAAAATCA [CACACA_site7922]”: the “gcPBM binding intensity (ln)” value was 10.2.

As for “AACAAACACAGACACACACACACACCCAAATGATTA [CACACA_site2431]”, the “gcPBM binding intensity (ln)” value amounted to 6.98.

For the sequence “AAATAAATCTTATGCACACAAATAATTAATGAAACA [CACACA_site5011]”, the “gcPBM binding intensity (ln)” value was found to be 10.6.

For “TTATAATAATTTTATGCACACAGAAAAATACAAGGT [CACACA_site9169]”, the “gcPBM binding intensity (ln)” value was 10.2.

With “TCCGTATAATTTTGCACACGAATATAAATTTGATAA [CACACA_site136]”, the “gcPBM binding intensity (ln)” value stood at 10.9.

“ATATATGTATGTTAGACACACATATTATAATATGTT [CACACA_site116]”: the “gcPBM binding intensity (ln)” value is 6.5.

Regarding “CAACATTAATATAAAGCACACATATATATAATATAT [CACACA_site8064]”, the “gcPBM binding intensity (ln)” value was 6.39.
